Laboratory results: publication PMC7862700, “An all-to-all approach to the identification of sequence-specific readers for epigenetic DNA modifications on cytosine”

What was measured:
Assay in all cases: DAPPL (digital affinity profiling via proximity ligation, sequencing); 10 mM Tris-HCl pH 7.5, 50 mM NaCl, 1 mM DTT, 4% glycerol, room temperature, 30 min; GST-TFs on glutathione beads, 16-mer random dsDNA library, 0.1% formaldehyde crosslink after washing; high values mean tight binding
FEV = target: T1, FEV (Homo sapiens, UniProt Q99581 1-238); conditions: protein: recombinant; tags: N-terminal GST; dsDNA, one strand shown
T1 sequence: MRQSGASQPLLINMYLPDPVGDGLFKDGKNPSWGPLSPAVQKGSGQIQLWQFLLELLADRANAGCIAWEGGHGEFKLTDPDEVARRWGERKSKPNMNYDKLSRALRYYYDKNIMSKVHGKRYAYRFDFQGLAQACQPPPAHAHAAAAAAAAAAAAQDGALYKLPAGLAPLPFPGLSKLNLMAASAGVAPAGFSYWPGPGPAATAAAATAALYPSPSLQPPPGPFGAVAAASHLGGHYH
In short: (§1)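 Pools of DNA-barcoded human transcription factors, expressed in yeast as GST fusions on glutathione beads and combined with a tag-only sample, were incubated with 200 nmole of a 16-mer random double-stranded DNA library. Incubation took 30 min at room temperature in Tris/NaCl/DTT/glycerol buffer and was followed by washing, 0.1% formaldehyde crosslinking, proximity ligation (BsaI/T4 ligase, 1 h, 37 °C), PCR amplification and sequencing on an Illumina NextSeq500. Binding signal is the ratio of a hexamer's read frequency for a factor to its frequency for the tag-only sample.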

ETV5 = ETV5 (Homo sapiens, UniProt P41161 1-510); conditions: protein: recombinant; tags: N-terminal GST; dsDNA, one strand shown
Sequence of ETV5 (P41161 whole entry): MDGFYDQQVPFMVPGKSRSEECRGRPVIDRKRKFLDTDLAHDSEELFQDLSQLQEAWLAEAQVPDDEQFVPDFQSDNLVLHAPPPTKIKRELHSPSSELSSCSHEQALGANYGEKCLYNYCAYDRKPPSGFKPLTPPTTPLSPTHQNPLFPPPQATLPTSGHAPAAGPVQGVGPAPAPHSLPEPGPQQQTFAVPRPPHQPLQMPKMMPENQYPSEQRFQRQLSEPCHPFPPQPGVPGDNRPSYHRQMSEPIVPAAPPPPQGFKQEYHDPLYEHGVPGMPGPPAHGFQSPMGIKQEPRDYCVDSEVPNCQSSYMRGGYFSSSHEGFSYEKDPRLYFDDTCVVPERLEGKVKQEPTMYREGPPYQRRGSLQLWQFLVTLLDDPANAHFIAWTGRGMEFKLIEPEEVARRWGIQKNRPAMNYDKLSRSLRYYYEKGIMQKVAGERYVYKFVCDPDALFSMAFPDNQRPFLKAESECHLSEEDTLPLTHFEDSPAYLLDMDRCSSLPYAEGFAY
In short: as §1

HSF1 = HSF1 (Homo sapiens, UniProt Q00613 1-529); conditions: protein: recombinant; tags: N-terminal GST; chain copies: 3; dsDNA, one strand shown
Sequence of HSF1 (Q00613 whole entry): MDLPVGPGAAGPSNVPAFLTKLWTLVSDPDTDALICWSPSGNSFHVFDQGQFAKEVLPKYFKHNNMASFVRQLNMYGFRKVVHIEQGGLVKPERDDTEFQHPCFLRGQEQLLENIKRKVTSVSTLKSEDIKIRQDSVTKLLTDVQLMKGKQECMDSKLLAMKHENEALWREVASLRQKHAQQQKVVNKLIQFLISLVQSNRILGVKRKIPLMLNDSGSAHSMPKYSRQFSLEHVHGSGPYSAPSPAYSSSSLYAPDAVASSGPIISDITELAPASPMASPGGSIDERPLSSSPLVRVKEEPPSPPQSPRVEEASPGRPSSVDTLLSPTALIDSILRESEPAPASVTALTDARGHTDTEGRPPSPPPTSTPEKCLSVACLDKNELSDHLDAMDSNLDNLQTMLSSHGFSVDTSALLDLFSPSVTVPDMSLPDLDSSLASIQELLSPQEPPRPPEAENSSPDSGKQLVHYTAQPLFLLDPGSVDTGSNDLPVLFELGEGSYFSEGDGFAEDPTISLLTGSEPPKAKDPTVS
In short: as §1

SPIC = target: T2, SPIC (Homo sapiens, UniProt Q8N5J4 1-248); conditions: protein: recombinant; tags: N-terminal GST; dsDNA, one strand shown
T2 sequence: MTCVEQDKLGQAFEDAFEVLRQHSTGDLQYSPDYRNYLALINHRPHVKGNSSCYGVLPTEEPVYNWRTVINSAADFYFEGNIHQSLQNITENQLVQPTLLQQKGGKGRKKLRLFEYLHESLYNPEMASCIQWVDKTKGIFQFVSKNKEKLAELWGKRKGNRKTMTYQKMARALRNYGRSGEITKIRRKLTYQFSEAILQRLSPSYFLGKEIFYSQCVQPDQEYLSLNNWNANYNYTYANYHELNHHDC
In short: as §1

ELF4 = ELF4 (Homo sapiens, UniProt Q99607 1-663); conditions: protein: recombinant; tags: N-terminal GST; dsDNA, one strand shown
Sequence of ELF4 (Q99607 whole entry): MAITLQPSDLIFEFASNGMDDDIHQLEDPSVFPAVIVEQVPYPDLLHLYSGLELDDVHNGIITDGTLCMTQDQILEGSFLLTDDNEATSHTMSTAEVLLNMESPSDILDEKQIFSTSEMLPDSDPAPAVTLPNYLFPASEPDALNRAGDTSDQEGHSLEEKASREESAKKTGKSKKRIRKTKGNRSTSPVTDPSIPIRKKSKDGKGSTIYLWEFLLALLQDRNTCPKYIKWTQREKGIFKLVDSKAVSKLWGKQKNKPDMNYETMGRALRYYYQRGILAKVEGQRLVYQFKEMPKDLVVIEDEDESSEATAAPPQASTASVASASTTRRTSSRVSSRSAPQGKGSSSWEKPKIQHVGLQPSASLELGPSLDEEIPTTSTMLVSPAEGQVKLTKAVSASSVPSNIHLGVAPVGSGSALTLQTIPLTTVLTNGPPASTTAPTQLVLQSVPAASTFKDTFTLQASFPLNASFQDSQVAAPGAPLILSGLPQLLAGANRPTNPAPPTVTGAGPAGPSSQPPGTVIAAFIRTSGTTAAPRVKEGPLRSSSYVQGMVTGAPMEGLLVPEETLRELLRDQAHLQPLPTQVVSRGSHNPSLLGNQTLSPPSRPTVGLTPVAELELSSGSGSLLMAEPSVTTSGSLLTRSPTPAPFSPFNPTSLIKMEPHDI
In short: as §1

ELK4 = target: T3, ELK4 (Homo sapiens, UniProt P28324-2 1-405); conditions: protein: recombinant; tags: N-terminal GST; dsDNA, one strand shown
T3 sequence: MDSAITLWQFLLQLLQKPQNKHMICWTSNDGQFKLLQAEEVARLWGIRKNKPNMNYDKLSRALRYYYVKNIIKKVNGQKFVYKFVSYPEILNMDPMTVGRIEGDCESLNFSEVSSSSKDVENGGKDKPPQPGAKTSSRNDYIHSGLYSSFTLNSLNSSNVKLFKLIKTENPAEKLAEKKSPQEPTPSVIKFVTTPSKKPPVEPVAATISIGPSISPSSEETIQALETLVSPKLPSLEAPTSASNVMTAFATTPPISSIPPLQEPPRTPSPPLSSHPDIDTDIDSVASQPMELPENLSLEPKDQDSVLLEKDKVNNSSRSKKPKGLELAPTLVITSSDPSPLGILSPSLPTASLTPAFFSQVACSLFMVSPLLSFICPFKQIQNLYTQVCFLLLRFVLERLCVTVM
In short: as §1

ETV2 = target: T4, ETV2 (Homo sapiens, UniProt O00321 1-342); conditions: protein: recombinant; tags: N-terminal GST; dsDNA, one strand shown
T4 sequence: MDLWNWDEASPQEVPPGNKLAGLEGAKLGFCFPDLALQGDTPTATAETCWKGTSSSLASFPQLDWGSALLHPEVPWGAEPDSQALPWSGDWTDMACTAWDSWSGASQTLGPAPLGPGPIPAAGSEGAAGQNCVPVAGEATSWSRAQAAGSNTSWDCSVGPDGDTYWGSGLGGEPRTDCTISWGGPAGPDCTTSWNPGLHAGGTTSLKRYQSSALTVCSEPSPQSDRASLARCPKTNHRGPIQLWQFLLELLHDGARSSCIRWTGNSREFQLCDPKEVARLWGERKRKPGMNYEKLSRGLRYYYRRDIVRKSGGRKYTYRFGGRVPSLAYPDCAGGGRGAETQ
In short: as §1

ELF3 = target: T5, ELF3 (Homo sapiens, UniProt P78545 1-371); conditions: protein: recombinant; tags: N-terminal GST; dsDNA, one strand shown
T5 sequence: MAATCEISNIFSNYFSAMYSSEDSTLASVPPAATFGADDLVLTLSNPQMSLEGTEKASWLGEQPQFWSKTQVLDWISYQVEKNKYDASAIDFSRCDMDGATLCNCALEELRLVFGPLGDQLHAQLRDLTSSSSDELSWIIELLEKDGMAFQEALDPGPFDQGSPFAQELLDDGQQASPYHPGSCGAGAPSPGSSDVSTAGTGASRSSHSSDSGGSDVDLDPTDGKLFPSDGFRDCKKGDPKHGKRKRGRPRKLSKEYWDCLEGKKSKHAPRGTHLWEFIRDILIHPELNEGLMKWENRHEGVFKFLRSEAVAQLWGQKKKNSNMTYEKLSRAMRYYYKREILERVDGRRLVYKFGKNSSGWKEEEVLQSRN
In short: as §1

CRX = CRX (Homo sapiens, UniProt O43186 1-299); conditions: protein: recombinant; tags: N-terminal GST; dsDNA, one strand shown
Sequence of CRX (O43186 whole entry): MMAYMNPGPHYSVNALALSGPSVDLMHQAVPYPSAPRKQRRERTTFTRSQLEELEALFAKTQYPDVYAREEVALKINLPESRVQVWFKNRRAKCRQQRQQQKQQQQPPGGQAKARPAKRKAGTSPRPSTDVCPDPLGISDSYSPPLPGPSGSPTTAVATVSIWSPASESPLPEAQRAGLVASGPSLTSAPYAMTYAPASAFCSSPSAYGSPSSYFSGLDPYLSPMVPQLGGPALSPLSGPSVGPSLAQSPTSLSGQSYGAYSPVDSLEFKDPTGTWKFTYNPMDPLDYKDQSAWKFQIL
In short: as §1

ETV1 = ETV1 (Homo sapiens, UniProt P50549 1-477); conditions: protein: recombinant; tags: N-terminal GST; dsDNA, one strand shown
Sequence of ETV1 (P50549 whole entry): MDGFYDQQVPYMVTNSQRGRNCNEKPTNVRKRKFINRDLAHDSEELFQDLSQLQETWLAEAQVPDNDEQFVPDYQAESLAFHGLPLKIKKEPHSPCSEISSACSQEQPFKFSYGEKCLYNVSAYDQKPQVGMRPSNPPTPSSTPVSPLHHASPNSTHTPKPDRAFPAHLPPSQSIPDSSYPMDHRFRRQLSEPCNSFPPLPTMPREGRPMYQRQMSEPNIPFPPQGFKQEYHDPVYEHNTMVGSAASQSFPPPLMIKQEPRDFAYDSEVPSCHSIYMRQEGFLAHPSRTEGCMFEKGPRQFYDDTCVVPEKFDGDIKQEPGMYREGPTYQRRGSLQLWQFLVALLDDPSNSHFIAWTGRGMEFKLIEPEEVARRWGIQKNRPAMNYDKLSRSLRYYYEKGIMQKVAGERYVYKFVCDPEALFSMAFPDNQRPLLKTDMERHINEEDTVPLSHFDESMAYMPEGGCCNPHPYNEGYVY
In short: as §1

Row | Sequence | binding signal (FEV) | binding signal (ETV5) | binding signal (HSF1) | binding signal (SPIC) | binding signal (ELF4) | binding signal (ELK4) | binding signal (ETV2) | binding signal (ELF3) | binding signal (CRX) | binding signal (ETV1)
1 | TCTAAG | 1.13 fold enrichment (6-mer frequency, TF over GST control) | 1.3 fold enrichment (6-mer frequency, TF over GST control) | 1.49 fold enrichment (6-mer frequency, TF over GST control) | 1.21 fold enrichment (6-mer frequency, TF over GST control) | 1.25 fold enrichment (6-mer frequency, TF over GST control) | 1.2 fold enrichment (6-mer frequency, TF over GST control) | 1.29 fold enrichment (6-mer frequency, TF over GST control) | 1.27 fold enrichment (6-mer frequency, TF over GST control) | 1.86 fold enrichment (6-mer frequency, TF over GST control) | 1.25 fold enrichment (6-mer frequency, TF over GST control)
2 | CTCCCG | 1.61 fold enrichment (6-mer frequency, TF over GST control) | 1.59 fold enrichment (6-mer frequency, TF over GST control) | 1.5 fold enrichment (6-mer frequency, TF over GST control) | 1.77 fold enrichment (6-mer frequency, TF over GST control) | 1.68 fold enrichment (6-mer frequency, TF over GST control) | 1.46 fold enrichment (6-mer frequency, TF over GST control) | 1.25 fold enrichment (6-mer frequency, TF over GST control) | 1.69 fold enrichment (6-mer frequency, TF over GST control) | 1.27 fold enrichment (6-mer frequency, TF over GST control) | 1.5 fold enrichment (6-mer frequency, TF over GST control)
3 | ACTAGC | 1.11 fold enrichment (6-mer frequency, TF over GST control) | 1.2 fold enrichment (6-mer frequency, TF over GST control) | 1.32 fold enrichment (6-mer frequency, TF over GST control) | 1.17 fold enrichment (6-mer frequency, TF over GST control) | 1.17 fold enrichment (6-mer frequency, TF over GST control) | 1.24 fold enrichment (6-mer frequency, TF over GST control) | 1.3 fold enrichment (6-mer frequency, TF over GST control) | 1.01 fold enrichment (6-mer frequency, TF over GST control) | 1.11 fold enrichment (6-mer frequency, TF over GST control) | 1.19 fold enrichment (6-mer frequency, TF over GST control)
4 | AAGTAA | 1.24 fold enrichment (6-mer frequency, TF over GST control) | 1.32 fold enrichment (6-mer frequency, TF over GST control) | 1.24 fold enrichment (6-mer frequency, TF over GST control) | 1.35 fold enrichment (6-mer frequency, TF over GST control) | 1.27 fold enrichment (6-mer frequency, TF over GST control) | 1.19 fold enrichment (6-mer frequency, TF over GST control) | 1.38 fold enrichment (6-mer frequency, TF over GST control) | 1.42 fold enrichment (6-mer frequency, TF over GST control) | 1.39 fold enrichment (6-mer frequency, TF over GST control) | 1.31 fold enrichment (6-mer frequency, TF over GST control)
5 | TATTGA | 1.1 fold enrichment (6-mer frequency, TF over GST control) | 1.1 fold enrichment (6-mer frequency, TF over GST control) | 1.14 fold enrichment (6-mer frequency, TF over GST control) | 1.2 fold enrichment (6-mer frequency, TF over GST control) | 1.17 fold enrichment (6-mer frequency, TF over GST control) | 1.17 fold enrichment (6-mer frequency, TF over GST control) | 1.14 fold enrichment (6-mer frequency, TF over GST control) | 1.19 fold enrichment (6-mer frequency, TF over GST control) | 1.29 fold enrichment (6-mer frequency, TF over GST control) | 1.16 fold enrichment (6-mer frequency, TF over GST control)
6 | GTAAAA | 1.07 fold enrichment (6-mer frequency, TF over GST control) | 1.19 fold enrichment (6-mer frequency, TF over GST control) | 1.11 fold enrichment (6-mer frequency, TF over GST control) | 1.13 fold enrichment (6-mer frequency, TF over GST control) | 1.14 fold enrichment (6-mer frequency, TF over GST control) | 1.02 fold enrichment (6-mer frequency, TF over GST control) | 1.21 fold enrichment (6-mer frequency, TF over GST control) | 1.13 fold enrichment (6-mer frequency, TF over GST control) | 1.03 fold enrichment (6-mer frequency, TF over GST control) | 1.06 fold enrichment (6-mer frequency, TF over GST control)
7 | TTTAGC | 1.11 fold enrichment (6-mer frequency, TF over GST control) | 1.03 fold enrichment (6-mer frequency, TF over GST control) | 1.25 fold enrichment (6-mer frequency, TF over GST control) | 1.07 fold enrichment (6-mer frequency, TF over GST control) | 1.2 fold enrichment (6-mer frequency, TF over GST control) | 1.13 fold enrichment (6-mer frequency, TF over GST control) | 1.13 fold enrichment (6-mer frequency, TF over GST control) | 1.08 fold enrichment (6-mer frequency, TF over GST control) | 1.64 fold enrichment (6-mer frequency, TF over GST control) | 1.18 fold enrichment (6-mer frequency, TF over GST control)
8 | TATACA | 1.29 fold enrichment (6-mer frequency, TF over GST control) | 1.35 fold enrichment (6-mer frequency, TF over GST control) | 1.27 fold enrichment (6-mer frequency, TF over GST control) | 1.28 fold enrichment (6-mer frequency, TF over GST control) | 1.37 fold enrichment (6-mer frequency, TF over GST control) | 1.28 fold enrichment (6-mer frequency, TF over GST control) | 1.28 fold enrichment (6-mer frequency, TF over GST control) | 1.43 fold enrichment (6-mer frequency, TF over GST control) | 1.36 fold enrichment (6-mer frequency, TF over GST control) | 1.43 fold enrichment (6-mer frequency, TF over GST control)
